Measured values published in PubChem BioAssay (NCI).
Compounds without any hit were thinned out: in the full panel of roughly 83,000, 20% have a hit.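 Testing used 96-well plates and a 48-hour single-concentration exposure. Example: -40 means 40% of the starting cells died.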 Unmarked numbers belong to inactive results. Activity calls are given as the source filed them. Rule for the calls: active = growth percent below 10; inactive = the rest.

Columns and labels:
Assay in all cases: NCI-60 one-dose screen, 48 h (100 = growth as untreated, 0 = no growth, -100 = all killed)
Conditions in all cases: 10 µM unless noted
RPMI-8226 leukemia = system: RPMI-8226 leukemia
OVCAR-8 ovarian = system: OVCAR-8 ovarian
OVCAR-5 ovarian = system: OVCAR-5 ovarian
OVCAR-4 ovarian = system: OVCAR-4 ovarian
SK-OV-3 ovarian = system: SK-OV-3 ovarian
IGROV1 ovarian = system: IGROV1 ovarian
OVCAR-3 ovarian = system: OVCAR-3 ovarian
HS 578T breast = system: HS 578T breast
NCI/ADR-RES ovarian = system: NCI/ADR-RES ovarian
T-47D breast = system: T-47D breast

Row | SMILES | growth (RPMI-8226 leukemia) | growth (OVCAR-8 ovarian) | growth (OVCAR-5 ovarian) | growth (OVCAR-4 ovarian) | growth (SK-OV-3 ovarian) | growth (IGROV1 ovarian) | growth (OVCAR-3 ovarian) | growth (HS 578T breast) | growth (NCI/ADR-RES ovarian) | growth (T-47D breast)
1 | C#Cc1nc(C2=C(C)C(=N\O)/C(=N/O)C2)cs1 | 72.2% | 92.3% | 109% | 99% | 105% | -14.1% (active) | 118% | 86.7% | 38.5% | 82.6%
2 | Fc1ccc(-c2nc(C(Cl)Cl)nc3cc(-c4ccccc4)nn23)cc1 | 8.68% (active) | -0.748% (active) | -12.3% (active) | -18.6% (active) | -28.9% (active) | 20.4% | -28.1% (active) | -7.41% (active) | 17.8% | 44.3%
3 | COC(=O)C(C)NS(=O)(=O)/N=C1\NC(=O)NC1=C(Cl)Cl (stereo unspecified) | 104% | 100% | 98.8% | 113% | 119% | 104% | 117% | 107% | 105% | 107%
4 | CS(=O)(=O)c1ccc(-c2nc3ccccn3c2/C=N/Nc2nc(-c3ccc(Br)cc3)cs2)cc1 | 94.1% | 99.1% | 110% | 107% | 140% | 111% | 139% | 112% | 107% | 94%
5 | COc1ccc(C(=O)/C=C/c2ccc(Oc3nc(NCCO)nc(N4CCOCC4)n3)c(OC)c2)cc1 | 9.42% (active) | 69.6% | 99.9% | 81.8% | 108% | 78.6% | 101% | 78.1% | 82.9% | 94.1%
6 | CCCC(=O)NC(c1ccc2c(c1)OC(F)(F)O2)c1cc(C)c2cccnc2c1O (stereo unspecified) | 29.1% | 14.3% | 42% | 33.7% | 9.65% (active) | 12.7% | 24.8% | 38.5% | 18.8% | 23.9%
7 | Clc1ccc2oc3c(NCCCn4ccnc4)c4ccccc4nc3c2c1 | 37.6% | 43.4% | 50.1% | 63% | 93.9% | 36.5% | 76.7% | 61.7% | 41.2% | 88.9%
8 | COc1cccc(-c2nn(-c3ccccc3)cc2-c2ccnc(N3CCN(C(=O)c4ccccc4)CC3)c2)c1 | 47.7% | 56.4% | 112% | 77.9% | 118% | 76% | – | 100% | 43.4% | 50.3%
9 | O=C(O)CCCCCN1C(=O)/C(=C/c2ccc(O)c(O)c2)SC1=S | 111% | 103% | 108% | 101% | 124% | 106% | 108% | 99.6% | 104% | 98%
10 | CN(C)c1ccc(/C=C2\Cc3c(F)ccc(Br)c3C2=O)cc1 | 93.1% | 96.5% | 107% | 35.9% | 97.7% | – | 101% | 92.2% | 91% | 54.2%
11 | N#Cc1nc(-c2ccccc2)oc1S(=O)(=O)N1CCCCC1 | 64.6% | 89.9% | 102% | 101% | 132% | 19.9% | -54.2% (active) | 106% | 99.3% | 49.9%
12 | COc1ccc(-c2csc(N/N=C/c3c(-c4ccc(S(C)(=O)=O)cc4)nc4ccccn34)n2)cc1 | 91.4% | 103% | 108% | 105% | 136% | – | 124% | 118% | 110% | 87.8%
13 | CC(C)(C)Nc1nc2c(OCCc3ccccc3)cccn2c1-c1ccccc1Cl | -25.8% (active) | 9.35% (active) | 10.9% | 13.5% | -22.7% (active) | 5.74% (active) | 8.2% (active) | -1.74% (active) | 5.82% (active) | 10.3%
14 | O=C1c2c(c3c4cc(Br)ccc4[nH]c3c3ccc4ccccc4c23)C(=O)N1CCO | 80.3% | 85.2% | 108% | 104% | 89.3% | 73.9% | – | 103% | 90.5% | 51.5%
15 | CCOC(=O)c1c(Nc2ccccc2)nn2c(N)c(C#N)c(-c3ccc(OC)cc3)nc12 | 88.7% | 66.1% | 101% | 35.9% | 55.9% | – | 101% | 19.4% | 73.3% | 61.3%
16 | COc1ccc(-c2nc3ccc(-c4nnc(SCC(=O)Nc5ccc(C(C)=O)cc5)o4)cc3[nH]2)cc1 | 97.1% | 108% | 107% | 109% | 118% | – | 138% | 96.8% | 118% | 105%
17 | CCOC(=O)c1c(Nc2ccccc2)nn2c(N)c(C#N)c(-c3ccc(Cl)cc3)nc12 | 86.1% | 42.5% | 78.5% | 44.1% | 59.4% | – | 81.8% | 33.8% | 71% | 68.5%
18 | CNC(=O)c1cc(-c2ccc(NC(=O)Nc3ccc(N4CCN(C)CC4)c(C(F)(F)F)c3)cc2)nc2cccnc12 | -35.8% (active) | -84% (active) | -88.6% (active) | -82.4% (active) | 59.7% | -83.9% (active) | – | -55.7% (active) | -21.6% (active) | -18.8% (active)
19 | Nc1c(C(=O)c2ccc(Br)cc2)oc2nc(-c3cnccn3)cc(-c3cccs3)c12 | 99.8% | 103% | 112% | 96.3% | 98.6% | 97.4% | 108% | 101% | 102% | 91.4%
20 | O=C(CCN1C(=O)/C(=C/c2ccccc2F)SC1=S)N1CCOCC1 | 59.7% | 99.6% | 94.2% | 99.1% | 135% | – | 99.8% | 101% | 99.8% | 59.3%
21 | COc1ccc(-c2nn3c(-c4ccccc4F)nnc3s2)cc1 | 58% | 68.3% | 81.2% | 82% | 84% | 57.3% | 49.6% | 74.2% | 21.3% | 46%
22 | O=C1C2=C(C(=O)c3c(O)cccc31)C(c1ccco1)c1sc(=O)[nH]c1S2 (stereo unspecified) | 18.7% | 2.5% (active) | 11.7% | 24.3% | 115% | 28.1% | – | -10.4% (active) | 9.22% (active) | 23.6%
23 | COc1cc(/C=C/C(=O)c2cc(OC)c(OC)c(OC)c2)ccc1OCc1ccc(F)cc1 | -16.1% (active) | 15.4% | 57.7% | 46.9% | 45.5% | – | 38.2% | 89.7% | 20% | 38.3%
24 | C#Cc1nc(C2=C(C)/C(=N/OCc3ccccc3)CC2)cs1 | -44.1% (active) | 21.2% | 54.6% | 16.7% | -22.3% (active) | -68.3% (active) | 74.2% | 70.9% | -3.32% (active) | 67.5%
25 | CCCC(=O)NC(c1cccc(N(C)C)c1)c1cc(C)c2cccnc2c1O (stereo unspecified) | 63.8% | 44% | 87.4% | 53.1% | 56.5% | – | 8.33% (active) | 71.4% | 22.6% | 56.6%
26 | COc1ccc(N/N=C/c2c(-c3ccc(S(C)(=O)=O)cc3)nc3ccccn23)cc1 | 32.2% | 49.1% | 67.4% | 42.1% | 62.2% | 51.9% | – | 62.4% | 34% | 26.2%
27 | Cc1sc2nc(NCc3ccccc3Cl)[nH]c(=O)c2c1C | 82.8% | 88.1% | 102% | 101% | 114% | 90.6% | 123% | 99% | 104% | 94.6%
28 | Cc1cc(=O)oc2cc(OCCCOc3ccc(/C=C/C(=O)Nc4ccc(Cl)cc4)cc3)ccc12 | 70.7% | 67.1% | 84% | 12.6% | 90.4% | 73.2% | – | 46.2% | 56.6% | 47.2%
